# Key:
# Assay in all cases: DAPPL (digital affinity profiling via proximity ligation, sequencing); 10 mM Tris-HCl pH 7.5, 50 mM NaCl, 1 mM DTT, 4% glycerol, room temperature, 30 min; GST-TFs on glutathione beads, 16-mer random dsDNA library, 0.1% formaldehyde crosslink after washing; high values mean tight binding
# Settings in all cases: protein: recombinant; tags: N-terminal GST; dsDNA, one strand shown
# SPIC = target: T1, SPIC (Homo sapiens, UniProt Q8N5J4 1-248)
# T1 sequence: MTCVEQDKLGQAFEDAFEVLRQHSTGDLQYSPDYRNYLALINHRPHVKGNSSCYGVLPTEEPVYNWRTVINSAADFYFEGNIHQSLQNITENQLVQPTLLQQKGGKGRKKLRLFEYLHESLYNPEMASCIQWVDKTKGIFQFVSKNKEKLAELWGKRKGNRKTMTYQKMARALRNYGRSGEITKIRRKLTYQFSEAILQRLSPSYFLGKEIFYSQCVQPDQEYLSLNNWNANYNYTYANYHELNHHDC
# How it was run: (§1)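 Human transcription factors fused to GST were expressed in yeast, captured on glutathione beads, given DNA barcodes and pooled with a GST-only negative control. Pools were incubated with 200 nmole of a 16-mer random double-stranded DNA library in Tris/NaCl/DTT/glycerol buffer at room temperature for 30 min. They were then washed, crosslinked with 0.1% formaldehyde, proximity-ligated (BsaI/T4 ligase, 1 h, 37 °C), PCR-amplified and sequenced on an Illumina NextSeq500. Binding signal is each 6-mer's read frequency for a factor divided by its frequency for the GST control.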
# ETV3L = target: T2, ETV3L (Homo sapiens, UniProt Q6ZN32 1-361)
# T2 sequence: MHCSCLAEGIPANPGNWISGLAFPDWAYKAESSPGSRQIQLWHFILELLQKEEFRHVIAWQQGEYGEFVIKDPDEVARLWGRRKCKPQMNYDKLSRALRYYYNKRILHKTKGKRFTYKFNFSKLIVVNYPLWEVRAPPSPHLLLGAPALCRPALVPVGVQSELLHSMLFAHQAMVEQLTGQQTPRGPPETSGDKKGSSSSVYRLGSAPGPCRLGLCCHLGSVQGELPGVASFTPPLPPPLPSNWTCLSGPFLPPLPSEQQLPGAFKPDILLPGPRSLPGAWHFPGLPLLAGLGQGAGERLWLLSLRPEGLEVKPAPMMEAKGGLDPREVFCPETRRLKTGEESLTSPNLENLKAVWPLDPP
# How it was run: as §1
# ETV7 = target: T3, ETV7 (Homo sapiens, UniProt Q9Y603 1-341)
# T3 sequence: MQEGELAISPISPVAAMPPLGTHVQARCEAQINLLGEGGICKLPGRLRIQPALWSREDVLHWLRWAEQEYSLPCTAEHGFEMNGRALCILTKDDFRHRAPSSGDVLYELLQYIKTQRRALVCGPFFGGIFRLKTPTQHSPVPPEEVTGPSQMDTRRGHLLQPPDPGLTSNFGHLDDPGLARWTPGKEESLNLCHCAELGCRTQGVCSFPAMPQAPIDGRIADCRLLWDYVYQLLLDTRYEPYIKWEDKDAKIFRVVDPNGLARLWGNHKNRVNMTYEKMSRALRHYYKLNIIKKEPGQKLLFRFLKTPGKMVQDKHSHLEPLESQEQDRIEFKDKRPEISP
# How it was run: as §1
# ERG = target: T4, ERG (Homo sapiens, UniProt P11308 1-479)
# T4 sequence: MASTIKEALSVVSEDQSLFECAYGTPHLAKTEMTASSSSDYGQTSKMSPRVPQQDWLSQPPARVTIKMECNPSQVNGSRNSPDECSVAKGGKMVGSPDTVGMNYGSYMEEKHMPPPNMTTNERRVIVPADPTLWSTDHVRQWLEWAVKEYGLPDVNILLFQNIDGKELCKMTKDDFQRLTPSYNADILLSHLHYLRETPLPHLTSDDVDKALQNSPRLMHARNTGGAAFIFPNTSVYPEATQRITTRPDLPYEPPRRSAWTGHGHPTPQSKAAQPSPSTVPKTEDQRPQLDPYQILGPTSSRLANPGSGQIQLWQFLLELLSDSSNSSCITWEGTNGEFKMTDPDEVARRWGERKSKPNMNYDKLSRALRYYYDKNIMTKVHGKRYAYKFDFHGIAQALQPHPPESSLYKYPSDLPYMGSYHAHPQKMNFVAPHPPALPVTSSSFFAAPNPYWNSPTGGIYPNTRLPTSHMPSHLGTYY
# How it was run: as §1
# EHF = target: T5, EHF (Homo sapiens, UniProt Q9NZC4 1-300)
# T5 sequence: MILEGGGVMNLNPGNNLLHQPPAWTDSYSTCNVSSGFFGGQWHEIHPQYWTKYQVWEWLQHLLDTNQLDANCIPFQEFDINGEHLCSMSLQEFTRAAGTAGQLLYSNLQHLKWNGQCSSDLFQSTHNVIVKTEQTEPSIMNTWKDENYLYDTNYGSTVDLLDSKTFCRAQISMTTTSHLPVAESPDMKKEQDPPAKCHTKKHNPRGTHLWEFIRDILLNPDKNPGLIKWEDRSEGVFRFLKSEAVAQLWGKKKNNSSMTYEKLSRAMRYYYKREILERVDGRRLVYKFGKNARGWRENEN
# How it was run: as §1
# ELK4 = target: T6, ELK4 (Homo sapiens, UniProt P28324-2 1-405)
# T6 sequence: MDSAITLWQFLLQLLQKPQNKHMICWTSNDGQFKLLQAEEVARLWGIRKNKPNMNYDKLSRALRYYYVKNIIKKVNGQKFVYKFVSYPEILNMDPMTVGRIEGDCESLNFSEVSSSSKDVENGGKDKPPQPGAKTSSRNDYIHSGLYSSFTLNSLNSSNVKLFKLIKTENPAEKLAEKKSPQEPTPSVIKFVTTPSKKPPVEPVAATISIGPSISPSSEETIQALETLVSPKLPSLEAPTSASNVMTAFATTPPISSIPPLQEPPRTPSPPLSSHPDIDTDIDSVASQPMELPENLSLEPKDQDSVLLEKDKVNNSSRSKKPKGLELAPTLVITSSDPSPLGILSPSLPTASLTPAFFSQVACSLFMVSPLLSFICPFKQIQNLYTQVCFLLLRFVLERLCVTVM
# How it was run: as §1
# ETV2 = target: T7, ETV2 (Homo sapiens, UniProt O00321 1-342)
# T7 sequence: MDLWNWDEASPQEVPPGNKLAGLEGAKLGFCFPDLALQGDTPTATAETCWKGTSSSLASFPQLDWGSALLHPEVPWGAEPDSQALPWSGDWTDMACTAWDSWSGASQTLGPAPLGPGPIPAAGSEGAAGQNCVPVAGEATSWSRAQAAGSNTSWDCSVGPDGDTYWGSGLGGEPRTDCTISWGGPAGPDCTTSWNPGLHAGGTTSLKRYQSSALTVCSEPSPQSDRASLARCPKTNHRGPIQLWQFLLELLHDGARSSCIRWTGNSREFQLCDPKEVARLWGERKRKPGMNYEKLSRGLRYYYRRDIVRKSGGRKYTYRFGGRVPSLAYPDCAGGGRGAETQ
# How it was run: as §1
# ELF3 = target: T8, ELF3 (Homo sapiens, UniProt P78545 1-371)
# T8 sequence: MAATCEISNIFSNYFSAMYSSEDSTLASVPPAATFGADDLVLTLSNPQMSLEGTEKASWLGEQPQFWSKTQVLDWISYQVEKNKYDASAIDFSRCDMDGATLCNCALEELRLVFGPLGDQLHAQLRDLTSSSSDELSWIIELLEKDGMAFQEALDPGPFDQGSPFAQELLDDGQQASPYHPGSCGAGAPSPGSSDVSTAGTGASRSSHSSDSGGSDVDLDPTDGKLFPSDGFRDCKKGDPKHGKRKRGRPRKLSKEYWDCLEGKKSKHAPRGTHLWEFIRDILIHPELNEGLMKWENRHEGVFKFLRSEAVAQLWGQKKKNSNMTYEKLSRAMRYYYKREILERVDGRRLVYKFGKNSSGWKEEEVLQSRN
# How it was run: as §1
# ETV1 = ETV1 (Homo sapiens, UniProt P50549 1-477)
# ETV1, sequence (P50549 whole entry): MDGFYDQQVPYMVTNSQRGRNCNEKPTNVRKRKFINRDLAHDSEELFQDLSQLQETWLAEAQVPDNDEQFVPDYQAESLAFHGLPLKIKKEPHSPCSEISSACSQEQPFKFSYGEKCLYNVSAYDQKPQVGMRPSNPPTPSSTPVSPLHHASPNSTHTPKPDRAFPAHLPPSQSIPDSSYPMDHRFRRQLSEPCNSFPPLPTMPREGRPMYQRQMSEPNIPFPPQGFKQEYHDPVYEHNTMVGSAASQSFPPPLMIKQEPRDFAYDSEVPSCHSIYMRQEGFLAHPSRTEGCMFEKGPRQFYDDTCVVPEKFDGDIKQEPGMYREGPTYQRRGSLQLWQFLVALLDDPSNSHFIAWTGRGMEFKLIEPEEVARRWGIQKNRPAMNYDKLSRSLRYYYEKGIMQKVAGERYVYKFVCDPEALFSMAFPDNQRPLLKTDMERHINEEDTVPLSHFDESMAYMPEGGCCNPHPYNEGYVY
# How it was run: as §1
# SPDEF = target: T9, SPDEF (Homo sapiens, UniProt O95238 1-335)
# T9 sequence: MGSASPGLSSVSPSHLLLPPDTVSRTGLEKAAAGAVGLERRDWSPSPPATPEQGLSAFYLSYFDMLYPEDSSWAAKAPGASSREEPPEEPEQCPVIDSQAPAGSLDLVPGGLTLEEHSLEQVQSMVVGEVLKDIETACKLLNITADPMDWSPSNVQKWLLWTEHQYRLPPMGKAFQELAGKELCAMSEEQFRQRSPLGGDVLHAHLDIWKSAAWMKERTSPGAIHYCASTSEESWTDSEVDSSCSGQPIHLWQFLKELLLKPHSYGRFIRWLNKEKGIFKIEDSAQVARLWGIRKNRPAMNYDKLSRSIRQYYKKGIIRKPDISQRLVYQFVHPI
# How it was run: as §1
# ETV3 = target: T10, ETV3 (Homo sapiens, UniProt P41162-2 1-143)
# T10 sequence: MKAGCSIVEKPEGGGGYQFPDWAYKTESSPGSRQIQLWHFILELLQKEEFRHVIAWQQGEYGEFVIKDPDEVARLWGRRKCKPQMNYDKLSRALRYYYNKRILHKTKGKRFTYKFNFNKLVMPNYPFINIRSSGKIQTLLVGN
# How it was run: as §1
sequence,measurement,setting,value
AGCATG,binding signal,SPIC,"1.07 fold enrichment (6-mer frequency, TF over GST control)"
same,binding signal,ETV3L,"1.02 fold enrichment (6-mer frequency, TF over GST control)"
GTAGTA,binding signal,SPIC,"1 fold enrichment (6-mer frequency, TF over GST control)"
same,binding signal,ETV7,"1.01 fold enrichment (6-mer frequency, TF over GST control)"
AGGTCC,binding signal,ERG,"1.02 fold enrichment (6-mer frequency, TF over GST control)"
same,binding signal,EHF,"1.05 fold enrichment (6-mer frequency, TF over GST control)"
same,binding signal,SPIC,"1.2 fold enrichment (6-mer frequency, TF over GST control)"
same,binding signal,ELK4,"1.02 fold enrichment (6-mer frequency, TF over GST control)"
same,binding signal,ETV2,"1.08 fold enrichment (6-mer frequency, TF over GST control)"
same,binding signal,ELF3,"1.07 fold enrichment (6-mer frequency, TF over GST control)"
same,binding signal,ETV1,"1.05 fold enrichment (6-mer frequency, TF over GST control)"
same,binding signal,ETV3L,"1.03 fold enrichment (6-mer frequency, TF over GST control)"
same,binding signal,SPDEF,"1.24 fold enrichment (6-mer frequency, TF over GST control)"
same,binding signal,ETV3,"1.03 fold enrichment (6-mer frequency, TF over GST control)"

# From article PMC7862700, “An all-to-all approach to the identification of sequence-specific readers for epigenetic DNA modifications on cytosine”
